# Pf growth 48h: P. falciparum growth inhibition at 48 hours (one generation); P. falciparum luciferase growth in erythrocytes, 48 h; AID 504832; 310,000 tested, 5.9% active; Potency, µM (top dose mostly 28.7 µM), actives largely listed as inhibitors
#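 Luminescence readout; reporter = integrated firefly luciferase in P. falciparum. RBC culture at 2% hematocrit, 0.1% parasitemia final, 37 C/5% CO2; decreased signal taken as growth inhibition.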
# HCV inh: inhibitors of hepatitis C virus infection | Huh7.5.1 HCVcc-Cre infection, luciferase reporter, 44 h | Potency, µM (series often up to 41.8 µM), hits mostly inhibitors | 340,000 tested, 3.4% active
#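 Compounds are dispensed onto cells plated 4 h earlier at 1,000 per well, with HCVcc-Cre virus (about 0.5 moi) added next. Following 44 h of culture, luminescent signal is measured for 15 sec after 15 min with substrate at room temperature.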
# AMA1 RON2 block: disrupts binding of P. falciparum AMA1 to RON2 | AlphaScreen AMA1-biotinylated RON2 peptide binding | Potency, µM (titrated, usually from 58.2 µM), usual class: inhibitors | 360,000 tested, 0.2% active | AID 720542; note: nearly all actives have a fitted effect of over 45% in size
#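 AMA1 (3D7) with his tag at 25 nM final met compounds first, then biotinylated RON2 peptide at 25 nM; detection used donor plus acceptor beads, 10 µg/mL apiece, read by AlphaScreen after 30 min at room temperature.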
# Pf growth 96h: P. falciparum growth inhibition at 96 hour, primary screen for plastid delayed-death inhibitors. P. falciparum luciferase reporter growth, 96 h. Potency, µM (series often up to 28.7 µM), actives largely listed as inhibitors. 320,000 tested, 6.9% active
#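 96 h incubation, 37 C, 5% CO2, of luciferase-reporter P. falciparum-infected RBCs (2% hematocrit, 0.05% parasitemia final) with test compounds; endpoint luminescence.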
# A number is an active result; - = inactive; ? = inconclusive; . = no result shown; [ ] = another dose, or the depositor's remark. This is a sample that favours compounds with a hit; in the whole collection about 11% have one here. Calls come from the whole dose curve; as a rule, active = well fitted curve in the direction sought with a large enough effect; inconclusive = small, poorly fitted or top-dose-only effect, or another doubt; inactive = no such curve, though single readings can be large; an effect the other way counts as inactive or inconclusive.
SMILES,Pf growth 48h,HCV inh,AMA1 RON2 block,Pf growth 96h
CC(=O)N(Cc1c(C)nn(-c2ccccc2)c1Cl)c1ccc(Cl)cc1,?,?,-,?
Cc1cc(C)n(-c2nc3ccccc3c(=O)n2OCC#N)n1,1.3µM,?,-,0.37µM
C/C(=N\Nc1nc(N2CCCCC2)nc(N2CCOCC2)n1)c1cccs1,-,10µM,-,-
O=C(N/N=C/c1ccc(-c2cccc([N+](=O)[O-])c2)o1)c1ccccc1O,?,-,-,-
Cc1ccc(NS(=O)(=O)c2cccc(C(=O)NC3CCN(Cc4ccccc4)CC3)c2)cc1,.,13µM,-[11.6 µM],.
Cc1nc(NCCc2ccc(S(N)(=O)=O)cc2)c2c(C)c(C)sc2n1,?,1µM,-,.
CC(=O)N1CCc2ccc(S(=O)(=O)N3CCc4ccccc43)cc21,13.1µM,22.4µM,-,-
Cc1cccc(C(C)C)c1NC(=O)c1ccc(COc2ccc3c(C)cc(=O)oc3c2)cc1,?,?,-,9.28µM
CCC(C)c1ccc(S(=O)(=O)N2CCN(CC(O)COCC3CCCO3)CC2)cc1 (stereo unspecified),-,-,-,-
C/C(Cn1nnc2ccccc21)=N\NC(=O)c1cccc(Br)c1,-,-,-,?
COc1ccc(N(CC(=O)N2CCN(C)CC2)S(=O)(=O)c2cc(C)ccc2OC)cc1Cl,-,-,-,8.3µM
CCN(CC)C(=O)CSc1nc2ccccc2c(=O)n1OC,-,-,-,13µM
Cc1cccc(C)c1Nc1nnc(SCC(=O)c2ccc(Br)s2)s1,-,-,-,?
Cc1ccc(C)c(N(CC(=O)NCCc2ccccc2)C(=O)CCC(=O)Nc2ccccn2)c1,-,?,-,-
CN(C)/C=C1\SC(=S)N(c2ccc(F)cc2)C1=O,?,-,-,-
C#Cc1ccccc1OCCCN1CCC(C(O)(c2ccccc2)c2ccccc2)CC1,.,.,-,.
O=C(c1cc([N+](=O)[O-])cc([N+](=O)[O-])c1)N(Cc1nnc(-c2ccccc2Cl)o1)C1CC1,?,?,-,12µM
Cc1ccc(S(=O)(=O)Nc2cc(=O)[nH]c(SCC(=O)Nc3ccccc3Cl)n2)cc1,-,-,-,-[5.75 µM]
CN(c1ccc(OCC(=O)N2CCN(C/C=C/c3ccccc3)CC2)cc1)S(=O)(=O)c1cccs1,9.3µM,11µM,-,?
COc1ccccc1OC(=O)CCN1c2ccccc2Sc2ccccc21,-,-,-[2.32 µM],-
COc1ccc(COc2cc(-c3cccc(OC)c3)nc3ccc(NC(=O)c4cccnc4)cc23)cc1,2.94µM,?,-,2.33µM
Cc1ccc(S(=O)(=O)N2CCC(C(=O)NC3CCCCCC3)CC2)cc1,-,-,-,-
CC1=C(C(=O)OC(C)C)[C@@H](c2ccc(C)o2)NC(=O)N1,-,-[0.335 µM],-,-
COc1ccc(NC(=O)CCN2CCCCC2)cc1,-,-,-,13µM
CCC(C)(C)NC(=O)CN(Cc1ccco1)C(=O)CCC(=O)Nc1nccs1,-,-,-,-
SMILES,Pf growth 48h,HCV inh,AMA1 RON2 block,Pf growth 96h
COCCCNC(=O)c1ccc2c(=O)n(Cc3ccc(Cl)cc3)c(=S)[nH]c2c1,-,-,-,-
CCOC(=O)c1sc(N(Cc2ccccc2)C(=O)CCl)nc1C,?,17.8µM,-,-
Cc1onc(-c2ccccc2)c1C(=O)NCCc1ccncc1,-,-,-,?
COc1ccc(Br)c(C=O)c1OS(=O)(=O)c1ccc(C)cc1,.,.,-,.
Cc1cc(C(=O)N[C@H](c2ccccc2)[C@@]2(C)C[C@@H]2[C@@H](C)C(=O)Nc2ccc3ccccc3c2)no1,?,?,-,12µM
CN(C)CCCNS(=O)(=O)c1ccc(N2CCC(c3ccc(Cl)cc3)=N2)cc1,9.3µM,4µM,.,.
COC(=O)C(C(=O)OC)c1cc2c(cc1CNS(=O)(=O)c1ccc(C)cc1)OCO2,.,.,-,.
Cc1ccc(C(=O)NNC(=O)COc2ccc(Cl)cc2C)o1,-,-,-,-
CC(=S)/C=C1\Sc2ccccc2N1C,?,-,-,?
CCCCN(CC)C(=O)c1oc2ccc(S(=O)(=O)N3CCCC3)cc2c1C,?,?,-,13.1µM
COc1cccc(/C=N/n2c(N)c(S(=O)(=O)c3cccs3)c3nc4ccccc4nc32)c1OC,?,?,-,?
O=C(Nc1cccc(C(F)(F)F)c1)Nc1ccon1,-,-,-,-
Cc1ccc(C(=O)O)cc1NC(=S)NCCc1ccccc1,-,-,-,?
Cc1cc(NC(=O)CSC2=NS(=O)(=O)c3cc(F)ccc3N2)no1,-,-,-,-
CC(=O)N1CC(C)Oc2ccc(S(=O)(=O)NC(CC(=O)O)c3cc(C)ccc3C)cc21 (stereo unspecified),-,-,-,11.7µM
CCn1c(-c2ccccc2)c(C(=O)CCl)c2ccccc21,-,8.91µM,-,?
COc1cc(N=Nc2ccc(C)cc2S(N)(=O)=O)c(C)cc1N,.,25µM,?,.
COc1ccc(CCNC(=O)c2cc(S(=O)(=O)N3CCOCC3)cn2C)cc1OC,-,-,-,7.4µM
COc1cccc(NC(=S)N2CCN(Cc3ccccc3)CC2)c1,-,-,-,-
Cc1ccc(-c2csc(NCCn3c(-c4ccncc4)nc4cc(C(F)(F)F)ccc43)n2)cc1,.,-,-,.
Cc1ccc(C)c(-c2cc(C(=O)N/N=C/c3cccnc3)c3ccccc3n2)c1,?,-,-,4.7µM
COC(=O)c1ccccc1NC(=O)CN1C(=O)C2CCCN2c2ncc(Cl)cc21 (stereo unspecified),2.9µM,-,.,-
COc1cc(NC(=O)c2c(OC)cccc2OC)ccc1NC(=O)c1cc2ccccc2o1,-,25.1µM,-,-
COc1ccccc1CNC(=O)C(=O)NCC1OCCN1S(=O)(=O)c1ccc(Br)cc1 (stereo unspecified),?,?,-,?
C/C(=C\COc1cc(=O)[nH]c2ccccc12)CCC(O)C(C)(C)O (stereo unspecified),-,0.32µM,-,-
SMILES,Pf growth 48h,HCV inh,AMA1 RON2 block,Pf growth 96h
Fc1ccc(CNC(=S)Nc2ccccc2Cl)cc1,-,-,-[2.32 µM],?
CNc1ccc2oc(C[C@H]3O[C@@]4(CC[C@H]3C)O[C@H]([C@H](C)C(=O)c3ccc[nH]3)[C@H](C)C[C@H]4C)nc2c1C(=O)O,0.93µM,2.2µM,-,0.41µM
O=c1[nH]c(=S)[nH]c2nccnc12,.,-,-,.
CC(SC1=NCCN1S(=O)(=O)c1ccccc1)c1ccccc1 (stereo unspecified),-,?,-,13.1µM
O=C(CC1CCCCC1)Nc1ncn[nH]1,-,-,-,2.94µM
COc1cccc(C(=O)NCCS(=O)(=O)NCc2ccco2)c1,-,-,-,-
CCN1CCCC1CNCc1ccccc1OCc1ccc(F)cc1 (stereo unspecified),10µM,?,-,.
Cc1cc(C(=O)NC2CCCc3c2cnn3-c2ccc(C(C)(C)C)cc2)n[nH]1 (stereo unspecified),-,11µM,-,-
CC1(C(=O)Nc2ccc3c(c2)OCCO3)CN(S(C)(=O)=O)CC(=O)N1CCc1ccc(O)cc1 (stereo unspecified),.,.,-,.
O=C(CCC(=O)c1ccc(Oc2ccccc2)cc1)Nc1cccc(Cl)c1,-,-,-,5.9µM
CC(C)C(NC(=O)c1ccccc1)C(=O)N/N=C\c1ccco1 (stereo unspecified),-,-,-,-
CCN(CC1CCCO1)C(=O)CCc1nnc(CCc2ccc(OC)cc2)o1 (stereo unspecified),-,-,-,-
O=[N+]([O-])c1cc(S(=O)(=O)N2CCCC2)ccc1NCCCN1CCOCC1,-,-,-,?

# Assay outcomes (PubChem BioAssay)
